Data on 68 compounds can be found in ChEMBL document CHEMBL3988442, “University of Dundee, Small-Polar-MMV Screening Library” (2021).

Out of some 48,000 compounds screened, about 13,000 (27%) showed an effect of 50% or more. This is one part of the list.

This test deals with Wolbachia pipientis. The test can be described thus: Anti-Wolbachia Cell-Based Screen. Format: functional. Also noted: scale not given: in the data most compounds retested in dose-response had high values. Conditions: 5 µM.
`CN(C)CCCn1ccc(-c2cccc(-c3ccccn3)c2)n1`: the “Percent Effect” value is on record as -1.271%.

Take `CCN(CC)S(=O)(=O)CCNc1nnc(C(C)C)s1`: the “Percent Effect” value is on record as 4.911%.

Turning to `Cc1c(F)cccc1S(=O)(=O)NCC(C)(C)CC(C)O` (stereo not drawn), the “Percent Effect” value is on record as -11.41%.

Regarding `CN1CCC(NC(=O)Nc2ccc(F)c(-n3cccc3)c2)C1=O` (stereo not drawn), the “Percent Effect” value is reported as 0.2161%.

Turning to `CCCNC(=O)Cn1cc(-c2ccccc2)cn1`, the “Percent Effect” value is 1.367%.

`Cn1nc(CNC(=O)CN2C(=O)CCC2=O)cc1C1CC1`: the “Percent Effect” value is -2.201%.

`CCN(Cc1cnn(C)c1)S(=O)(=O)N1CCCC1c1ccco1` (stereo not drawn): the “Percent Effect” value is recorded as 12.89%.

For the compound `CNC(=O)[C@@H](C1CCCCC1)N1CCC[C@H]1C(=O)N(C)CCN(C)C.Cl.Cl`, the “Percent Effect” value is listed as 6.649%.

For `Cc1ncsc1-c1nc(CC2CCN(C)CC2)nn1Cc1ccccc1`, the “Percent Effect” value is -11.92%.

Turning to `CN(C)CC1CSCCCN1C(=O)c1cccc(C(F)(F)F)c1` (stereo not drawn), the “Percent Effect” value was 90.72%.

As to `Cc1ccc(NS(=O)(=O)c2cc(C(=O)O)oc2C)c(Br)c1`, the “Percent Effect” value was 0.9383%.

With `COCCN1CCC2(CC1)CN(Cc1cccc(C)n1)C(=O)CO2`, the “Percent Effect” value worked out at 94.2%.

`CN(C(=O)CSc1ncc[nH]1)c1ccccc1`: the “Percent Effect” value is 93.6%.

`Cc1nnc(CN(Cc2ccc3c(c2)OCO3)C2CCCCC2)o1`: the “Percent Effect” value is listed as 129.8%.

For the compound `CC(C)CCN1CCN(Cc2nc(C(C)C)no2)CC1`, the “Percent Effect” value is reported as -7.959%.

As to `CS(=O)(=O)NCCCNCc1cc(F)ccc1Br`, the “Percent Effect” value is listed as 85.45%.

Consider `CCOCCNC(=O)c1cccnc1N1CCCC1c1ccccn1` (stereo not drawn), for which the “Percent Effect” value came out at 122.4%.

For `COC(=O)C1CCN(C(=O)CN2CCN(c3cccc(C)c3)CC2)CC1`, the “Percent Effect” value turned out to be -8.309%.

On to `CC(C)[C@@H]1CN(Cc2cnc(C3CCCCC3)nc2)C[C@H]1C(=O)O`, for which the “Percent Effect” value is on record as -8.433%.

Turning to `Cc1cc(C)n(CC(C)NCc2nncn2C2CCCCC2)n1` (stereo not drawn), the “Percent Effect” value is recorded as -18.85%.

Consider `O=C(c1cccc(CNS(=O)(=O)c2ccc(F)cc2)c1)N1CCCC1`, for which the “Percent Effect” value came to 130.7%.

Take `c1ccc(-n2cc(CN3CCCC3Cn3cccn3)nn2)cc1` (stereo not drawn): the “Percent Effect” value worked out at 141.8%.

For the compound `CC(C)NCC1OCCc2cn(C)nc21.O=C(O)C(F)(F)F` (stereo not drawn), the “Percent Effect” value is reported as 25.68%.

`N#Cc1ccc2c(c1)CN(C(=O)c1nc[nH]n1)C2c1cnco1` (stereo not drawn): the “Percent Effect” value turned out to be -15.48%.

As for `c1ccc2oc(CCCN3CCCC(Cn4cncn4)C3)nc2c1` (stereo not drawn), the “Percent Effect” value was determined as 99.07%.

Turning to `Cc1c[nH]c(C(=O)N2CCn3nc(C(=O)NC4CC4)cc3C2)n1`, the “Percent Effect” value is reported as -2.025%.

Take `N#Cc1cccnc1N1CCC(c2nc(C(F)(F)F)c[nH]2)CC1`: the “Percent Effect” value was found to be -10.33%.

For `Cc1noc(C)c1CN(C)C(=O)c1ccc2c(c1O)OC(C)(C)C2`, the “Percent Effect” value was -18.28%.

In the case of `CCN(C(=O)CN1CCC(c2cc3ccccc3[nH]2)CC1)C1CC1`, the “Percent Effect” value is -6.072%.

Take `Cn1nc(C(=O)NCc2cccc(Cn3ccnc3)c2)ccc1=O`: the “Percent Effect” value worked out at -21.54%.

As to `CCc1cn[nH]c1C1CCCN(C(=O)c2cc(C(C)C)on2)C1` (stereo not drawn), the “Percent Effect” value is 3.205%.

Turning to `CCCc1nnc(N2CCN(c3cccc(C)c3C)CC2)o1`, the “Percent Effect” value worked out at 106.7%.

Regarding `Cc1csc(CNc2cnn(CC(F)(F)F)c2)n1`, the “Percent Effect” value is recorded as 0.5328%.

On to `CNC(=O)COC(=O)c1ccoc1CN1c2ccccc2CC1C` (stereo not drawn), for which the “Percent Effect” value is given as -15.23%.

As for `Cc1ccc(C)c(CSc2nnc(C(N)Cc3ccccc3)o2)c1.Cl` (stereo not drawn), the “Percent Effect” value is on record as 112.4%.

For the compound `CCn1c(C2CCCN(Cc3nccn3CCOC)C2)nn(C)c1=O` (stereo not drawn), the “Percent Effect” value was 3.298%.

Regarding `CC(C)N(CCNC(=O)N1CCCC(N(C)C)C1)C1CC1` (stereo not drawn), the “Percent Effect” value stood at 3.264%.

For the compound `CCC(=O)Nc1cccc(OCC(=O)N(C)Cc2nc(C)c[nH]2)c1`, the “Percent Effect” value was -12.77%.

For the compound `CCS(=O)(=O)c1ccc(N2CCC(NC(C)=O)CC2)cc1`, the “Percent Effect” value was determined as -5.151%.

In the case of `O=C(Cc1c[nH]c(=O)[nH]c1=O)N1CCC2(CCC(=O)N(C3CC3)C2)CC1`, the “Percent Effect” value was 10.83%.

Consider `CN1CCN(C(=O)c2ccc(Cn3cc(Br)cn3)cc2)CC1`, for which the “Percent Effect” value was -6.635%.

Turning to `CC(C(=O)NC1CC1)S(=O)(=O)Cc1csc(-c2cccs2)n1` (stereo not drawn), the “Percent Effect” value worked out at -10.04%.

In the case of `CC(C)c1nc2n(n1)CC(NCc1nnnn1C1CC1)CC2` (stereo not drawn), the “Percent Effect” value is given as 8.252%.

Turning to `CCc1ccsc1C(=O)N1CCCC(c2noc(C)n2)C1` (stereo not drawn), the “Percent Effect” value is on record as -6.826%.

For `CC1CN(C(=O)c2cc[nH]c(=O)c2)c2ccccc21` (stereo not drawn), the “Percent Effect” value is reported as 6.091%.

With `CCN(CC)[C@@H]1CN(C(=O)c2ccnnc2)[C@@H]2CCCO[C@H]12.O=C(O)C(F)(F)F`, the “Percent Effect” value is -6.627%.

Turning to `O=C(c1csc(-c2cnccn2)n1)N1CCCC1Cn1cccn1` (stereo not drawn), the “Percent Effect” value came out at 125.1%.

Consider `Cc1cc(S(=O)(=O)NCC(C)(O)CN(C)C)c(F)cc1F` (stereo not drawn), for which the “Percent Effect” value came to 86.13%.

In the case of `C=Cc1ccc(C(=O)N2CCCC(Nc3ccc(F)cc3)C2)cc1` (stereo not drawn), the “Percent Effect” value was -17.89%.

Consider `Cl.O=C(C1CC1)N1CCC2(CC1)CNc1ccc(F)cc12`, for which the “Percent Effect” value is -2.948%.

In the case of `COc1nc2ccccc2cc1C1CC(=O)Nc2n[nH]c(C3CCC3)c21` (stereo not drawn), the “Percent Effect” value stood at 94.97%.

With `CC(C)NC(=O)C[C@@H]1CCNC[C@@H]1Cc1cc(-c2ccccn2)on1`, the “Percent Effect” value is given as -9.264%.

For the compound `COCC1CN(Cc2cccnc2OC)Cc2cnn(C)c21` (stereo not drawn), the “Percent Effect” value is listed as -15.02%.

As to `CC(=O)c1cccc(OCC(=O)NS(=O)(=O)c2ccc(C)s2)c1`, the “Percent Effect” value was found to be 0.05865%.

As to `COC[C@@]12CCO[C@@H]1CCN(Cc1ccccc1OC)C2.O=C(O)C(F)(F)F`, the “Percent Effect” value is recorded as -18.26%.

Consider `CCOc1ccc(CN(C)C(=O)COc2ccc(C)nc2)cc1`, for which the “Percent Effect” value came out at -6.842%.

`CCCn1nccc1C(=O)N1CCCC(C(=O)CCc2ccccc2)C1` (stereo not drawn): the “Percent Effect” value is on record as 3.228%.

For the compound `CCOCc1ncn2c1CN(C(=O)Nc1ccc(CC)cc1)CC2`, the “Percent Effect” value came to 108%.

As for `CSc1ccsc1C(=O)NCCNC(=O)C1CC1`, the “Percent Effect” value was -5.162%.

Consider `Cc1cc(C(F)(F)F)nc(CNC(=O)CCC2CCCN(C)C2)n1` (stereo not drawn), for which the “Percent Effect” value was 9.588%.

Turning to `O=C(NC1CCN(CC2CC2)C1)c1ccc(C(=O)c2cc[nH]c2)cc1` (stereo not drawn), the “Percent Effect” value came out at 2.424%.

Turning to `CCc1ccccc1C(=O)N1C[C@@H](CN2CCOCC2)[C@@H](CO)C1`, the “Percent Effect” value is on record as -4.214%.

Turning to `CCN(CC)C(=O)c1nnn(-c2ccc(C)cc2)c1C1CC1`, the “Percent Effect” value was -3.028%.

Consider `COC(=O)c1ccc(OC)c(CN2CCN(CC(C)C)C(=O)C2C)c1` (stereo not drawn), for which the “Percent Effect” value is reported as 1.65%.

Consider `Cc1nc(O)cc(C2CCCN2CCO)n1` (stereo not drawn), for which the “Percent Effect” value amounted to 112.5%.

Turning to `Cn1cc(C(=O)N[C@@H]2CN(Cc3cccnc3)[C@@H]3CCCO[C@@H]32)cn1.O=C(O)C(F)(F)F.O=C(O)C(F)(F)F`, the “Percent Effect” value is on record as -2.49%.

Consider `CCc1nc(CN(C)CC(c2cccs2)N2CCOCC2)no1` (stereo not drawn), for which the “Percent Effect” value is -2.837%.

On to `CN(C(=O)CSc1ncc[nH]1)C1CC1`, for which the “Percent Effect” value is 109.9%.
